According to PubChem BioAssay (NCI):
“And” between values parts separate entries of the source, which are not always exact repeats. Equal values may be shown once. Compounds without any hit were thinned out: in the full panel of roughly 83,000, 20% have a hit.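 96-well plates, one dose, 48 hours. Percent growth reported; active if below 10.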 Unmarked numbers belong to inactive results. The source made the active and inactive calls.

Test system: MDA-MB-468 breast
Experiment: NCI-60 one-dose screen, 48 h (100 = growth as untreated, 0 = no growth, -100 = all killed)
Settings: 10 µM unless noted

Compound	growth
COc1ccc(-c2nc3sccn3c2/C=C/C(=O)c2c[nH]c3ccccc23)cc1	62.6%
COc1ccc(/C=C\c2cc(OC)c(OC)c(OC)c2)cc1OCC(=O)Nc1ccc2nc(C)sc2c1	7.78% (active)
Ic1ccccc1I	98.9%
CCOC(=O)C(C(=O)OCC)C(c1ccccc1)N1CCN(c2ccccc2)CC1 (stereo unspecified)	108% and 103%
Cc1cc(CSc2ccc(Cl)cc2)ccc1N	102%
O=C1NC(=O)c2cc([N+](=O)[O-])cc3cccc1c23	91%
O=C(/C=C/c1cccc(F)c1)c1cccc(OCCCCOc2cccc(C(=O)/C=C/c3cccc(F)c3)c2)c1	87.2%
Cc1cccc(C(=O)N(C(C)C)C(C)C)c1	105%
O/N=C1\CCC2CCCCC2C1 (stereo unspecified)	105%
CN(CCCNC(=O)Cc1ccc2ccc3cccc4ccc1c2c34)CCCNc1cc(-c2ccc3ccccc3c2)nc2ccccc12	-78.4% (active)
COc1cc(C)cc(-c2c(-c3cc(N4CC(O)C4)nc(-c4cccnc4)n3)cnn2C)c1	80.2%
O=C(CSc1nnc(-c2cnccn2)n1-c1ccccc1)c1ccc(Cl)cc1	97.6%
O=C1Nc2ccc(Br)cc2/C1=N/c1nc(-c2ccccc2)cs1	99.8%
CC(CN1CCCCC1)NC(=O)c1scnc1-c1ccccc1 (stereo unspecified)	111%
N#C/C(=C\c1ccc(Br)cc1)n1nnc2cc(Cl)c(Cl)cc21	-5.24% (active)
COc1ccc(/C=C2/CCc3cc4ccc(OC)cc4[o+]c32)c(O)c1	97.1%
